A selection: hits, their analogues and other compounds. The true share with any hit is near 2.7%.
PAX8 inh HTS: inhibitors of PAX8 transcriptional activity in RMG-I cells; RMG-I TPO-luciferase reporter, SteadyGlo, 24 h; 360,000 compounds, 1.2% hits; inhibition, % at 12.6 µM;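 active = mean replicate inhibition at least 60% with every replicate also reaching 60%; inconclusive = only one of the two criteria is met; inactive = mean below 60% and not all replicates reaching 60%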;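 also: luciferase light reporting Pax8 driven TPO promoter activity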
HIV Env fusion: HIV envelope-mediated fusion inhibition. HeLa-JRFL Env/CEM21 cell fusion, luciferase. inhibition, % at 12.3 µM. 360,000 compounds, 1.1% hits;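 active = mean replicate inhibition score of at least 50 and every replicate individually at or above 50; inconclusive = only one of the two criteria met; inactive = mean below 50 and not all replicates reaching 50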
INS-1E GSIS act: GLuc luminescence reporter in INS-1E cells, primary screen for activators of glucose-dependent secretion of insulin. INS-1E GLuc reporter insulin secretion, 2-3 h. activation, % at 16.6 µM. 370,000 compounds, 0.61% hits;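 active = lowest replicate activation of at least 40%, so every replicate reaches that level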
PGC1a acetyl inh: PGC1a acetylation modulation, inhibitor mode; U2OS PGC1a acetylation, AlphaScreen anti-acetyl-lysine; with virally co-expressed GCN5 acetyltransferase; 350,000 compounds, 0.17% hits; inhibition, % at 15.6 µM;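 active = every replicate shows inhibition of at least 40%; inconclusive = mean inhibition at least 40% but some replicate below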
EWS-Fli block: EWS/Fli transcriptional activity inhibition; AID 651661; inhibition, % at 12.6 µM; A673 NR0B1-luciferase reporter, viability-normalised; 350,000 compounds, 0.67% hits;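 active = mean inhibition of at least 50% after viability correction, with every replicate also passing that limit; inconclusive = mean reaches 50% but only one of two replicates passes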;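 also: firefly luciferase signal divided by Alamar Blue viability fluorescence both relative to DMSO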
F508del corr: correctors of CFTR F508del function in bronchial epithelial cells. CFBE cells, YFP halide quenching; stimulated with forskolin plus potentiator P3; % fluorescence drop versus neutral controls. activity (quench increase), % at 7.58 µM. 350,000 compounds, 0.36% hits;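 active = mean added fluorescence quench of at least 8% versus neutral control, with both replicates also reaching 8%; inconclusive = only one of the mean or replicate conditions met; inactive = mean below 8% and not both replicates reaching 8%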;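 also: cells transiently co-express mutant CFTR-F508del with the halide-sensitive YFP; corrector assay measuring rescue of mutant channel to the surface after 24 h compound exposure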
Large screens that a line does not name were inactive; [ ] = remark or other dose.

CC1(C(=O)NCc2ccccc2)Cc2c(-c3ccc(C(N)=O)cc3)ccnc2O1 (stereo not given)	EWS-Fli block 54, F508del corr 15 (no result: INS-1E GSIS act, PGC1a acetyl inh)
O=C(NC1CCCCC1)C(c1ccc(F)cc1)N(Cc1ccco1)C(=O)CN1C(=O)c2ccccc2S1(=O)=O (stereo not given)	PAX8 inh HTS 102 (no result: HIV Env fusion, INS-1E GSIS act, PGC1a acetyl inh)
C[C@@H]1CN([C@H](C)CO)C(=O)c2cc(NC(=O)Nc3ccc(F)cc3)ccc2O[C@@H](C)CCCCO[C@H]1CN(C)Cc1ccc2c(c1)OCO2	PAX8 inh HTS 66.4, EWS-Fli block 68.1
Cc1cc(OCC(=O)NC(C)C)cc(C)c1Br	PAX8 inh HTS 65 (no result: HIV Env fusion, PGC1a acetyl inh)
O=C(Nc1ccc(F)cc1)N[C@@H]1C=C[C@H](CC(=O)N2CCOCC2)O[C@H]1CO	none
NC(=S)N/N=C/c1ccccc1	none (no result: PGC1a acetyl inh)
C[C@@H]1CN([C@@H](C)CO)C(=O)c2cc(Br)cnc2O[C@@H]1CN(C)C(=O)C1CCC1	none (no result: PAX8 inh HTS)
C/C(=N\NC(=O)c1ccccc1)c1cccc(Br)c1	none (no result: PGC1a acetyl inh)
CCCCCCCCNC(=O)c1cnccn1	PAX8 inh HTS 98 (no result: HIV Env fusion)
NC(=O)NCC#Cc1ccc2c(c1)[C@]1(C(=O)N2)[C@H](c2ccccc2OCCO)N2[C@H](c3ccccc3)[C@H](c3ccccc3)OC(=O)[C@H]2[C@@H]1C(=O)N1CCCCCCC1	none (no result: INS-1E GSIS act)
C[C@H]1CN([C@@H](C)CO)C(=O)c2cccc(NC(=O)NC3CCCCC3)c2O[C@@H]1CN(C)CC1CCCCC1	none (no result: PAX8 inh HTS)
CC(=O)c1ccc(N2CCN(c3ccc(C(N)=O)cc3[N+](=O)[O-])CC2)cc1	none (no result: PGC1a acetyl inh)
CO[C@@H]1CN(C)C(=O)c2cc(NC(=O)NC(C)C)ccc2OC[C@@H](C)N(Cc2cncnc2)C[C@@H]1C	none
Nc1ccc(-c2nc3ccccc3s2)cn1	none (no result: PGC1a acetyl inh)
COC(=O)Cn1c(=NC(=O)c2cc(-c3cccs3)nc3ccccc23)sc2cc(S(N)(=O)=O)ccc21	F508del corr 9.5 (no result: PGC1a acetyl inh)
C[C@H](CO)N1C[C@H](C)[C@H](CN(C)C(=O)c2cccc(F)c2)Oc2ncc(-c3cncnc3)cc2C1=O	none (no result: PAX8 inh HTS)
N/C(=N\OC(=O)c1ccc2ccccc2c1)c1ccccn1	PAX8 inh HTS 75, EWS-Fli block 80 (no result: PGC1a acetyl inh)
C[C@H](CO)N1C[C@H](C)[C@H](CN(C)C(=O)Nc2cccc3ccccc23)Oc2c(NC(=O)c3ccncc3)cccc2C1=O	none
COc1cccc(S(=O)(=O)N(C)C[C@H]2Oc3cc(C4=CCCC4)ccc3S(=O)(=O)N([C@@H](C)CO)C[C@H]2C)c1	HIV Env fusion 110[16.7 µM]
Cc1cc(OCC(=O)NC(C)C)ccc1Cl	none
COc1cccc(-c2ccc([C@H]3[C@@H](CO)N4C(=O)CN(C(=O)NC(C)C)C[C@@H]34)cc2)c1	none (no result: HIV Env fusion)
COc1ccc(NC(=O)Cn2cnc3c(cnn3-c3ccc(C)c(C)c3)c2=O)c(OC)c1	INS-1E GSIS act 97.2 (no result: PAX8 inh HTS, HIV Env fusion, PGC1a acetyl inh, EWS-Fli block, F508del corr)
CCOC(=O)c1c(C)[nH]c(C(=O)COC(=O)/C=C/c2ccc(O)c(OC)c2)c1C	none (no result: PGC1a acetyl inh, EWS-Fli block, F508del corr)
O=C(C[C@H]1CC[C@@H]2[C@H](COC[C@@H](O)CN2CC2CCCC2)O1)NCc1ccc(Cl)cc1	none (no result: PAX8 inh HTS, HIV Env fusion, PGC1a acetyl inh)
CC(C)N(Cc1nc(-c2ccc(Cl)cc2)no1)C(=O)CN(C)S(=O)(=O)c1ccc(Cl)cc1	none (no result: PAX8 inh HTS, HIV Env fusion)
CCCCCC1CC(=O)C=C(C)C1C(=O)OC (stereo not given)	none
COc1cccc(C(C)(O)c2nc(-c3ccc(S(C)(=O)=O)cc3)cs2)c1 (stereo not given)	HIV Env fusion 64 (no result: INS-1E GSIS act)
CCCCCCCCCn1ccc(=N)cc1	PAX8 inh HTS inconclusive, HIV Env fusion 79
O=C(CSC1=Nc2ccccc2C2=NC(Cc3c[nH]c4ccccc34)C(=O)N12)NC1CCCCC1 (stereo not given)	HIV Env fusion 114 (no result: PAX8 inh HTS, INS-1E GSIS act, EWS-Fli block, F508del corr)
COc1ccc(NC(=O)CCCOc2ccc(Cl)c(C)c2)cc1S(=O)(=O)N1CCOCC1	HIV Env fusion 59
CC(C)CN(C(=O)c1ccc(S(=O)(=O)N2CCCC2)cc1)C1CCS(=O)(=O)C1 (stereo not given)	none (no result: HIV Env fusion)
CC(=NNC(=S)N1CCCCC1)c1cccc(C)n1	F508del corr 12 (no result: PGC1a acetyl inh)

Screening results as filed in PubChem BioAssay.
